Bioassay records: PubChem BioAssay, several laboratories
RAM inhibit: yeast RAM network inhibition. S. cerevisiae dse1pr::URA3 reporter, 5-FOA growth OD615, 2 d; analog-sensitive cbk1-as2 kinase mutant strain. inhibition, % at 50 µM. 190,000 tested, 1.8% active. AID 868;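 active = inhibition above a set limit, 3 SD over mean compound inhibition, cut at about 8.4% in these data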;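 also: inhibition rescues growth on 5-FOA so higher OD means more RAM inhibition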
CHOP inhibitor: inhibitors of CHOP induction in ER stress response; inhibition, % at 10 µM; CHO-K1 CHOP-promoter luciferase, tunicamycin-induced, 15-18 h; 220,000 tested, 3.8% active; AID 2732;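 active = compounds that reduced the stress-induced luciferase reporter signal by more than about 70% of percent inhibition, limit read from the data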
Lmaj promast: inhibitors of Leishmania major promastigote growth; Leishmania major promastigotes, resazurin fluorescence viability; inhibition, % at 10 µM; 200,000 tested, 9% active; in the data active = inhibition above about 50%;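 also: promastigotes grown with compound for 44 hours at 28 °C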
WT yeast gro inh: growth inhibition of WT yeast, mitochondrial fusion screen | mitochondrial fusion phenotypic screen, WT strain | inhibition, % at 10 µM | 190,000 tested, 2.1% active | AID 1362; in the data active = inhibition above about 58%; tested in S. cerevisiae
Each line names hits and unclear results; the compound was inactive in the other large screens; ! = not confirmed by another sample. Rows were chosen to be rich in hits. Some 13% of all compounds tested hit in one or more screens of this group.

CC(=O)OC1(c2ccc(C)cc2)CN2CCC1c1ccccc12 (stereo not drawn)	none
COc1ccc(C2SCC(=O)Nc3c2c(C)nn3-c2ccccc2)cc1 (stereo not drawn)	Lmaj promast 100
CC(c1ccccc1F)n1cc(C(=O)Nc2ccc3nc[nH]c3c2)nn1 (stereo not drawn)	Lmaj promast 72
O=C1NC(=O)C(CCc2ccncc2)(CCc2ccncc2)C(=O)N1Cc1ccccc1	none
CCOP(=O)(OCC)C(O)c1cccc([N+](=O)[O-])c1 (stereo not drawn)	none
Cc1ccnc(-n2c(C)cc(C=C3C(=O)N(C)C(=S)N(C)C3=O)c2C)c1	Lmaj promast 51
CN(C)c1ccc(CN2CC=C(c3ccc(F)cc3)CC2)cc1	Lmaj promast 96
CCOC(=O)c1c(NC(=O)C(c2ccccc2)c2ccccc2)sc2c1C1CCN2CC1	Lmaj promast 100.4
COc1cc(C=C2C(=O)NC(=O)NC2=O)ccc1OCc1ccc([N+](=O)[O-])cc1	none
N/C(=N\[N+](=O)[O-])N/N=C/c1ccc(O)cc1	none
Cc1ccc(S(=O)(=O)NCCC(=O)Nc2ccc(Cl)cc2C(=O)c2ccccc2)cc1	CHOP inhibitor 94
CCCCn1c(N)c(C(=O)NCc2cccs2)c2nc3ccccc3nc21	CHOP inhibitor 92.0
O=C(O)CSC(=S)N1CC2CC(C1)c1cccc(=O)n1C2 (stereo not drawn)	none
ON1C2CCCCC2N(O)C1c1ccccc1 (stereo not drawn)	CHOP inhibitor 89
CCC(C)N1CCN(C(=O)Cc2ccccc2)CC1 (stereo not drawn)	none
CSc1nnc(C2CCNCC2)n1C	WT yeast gro inh 64.9
O=C(C[N+]12CCC(CC1)C(C(O)(c1ccccc1)c1ccccc1)C2)c1ccc(Br)cc1 (stereo not drawn)	none (no result: RAM inhibit, Lmaj promast, WT yeast gro inh)
COc1cc(C(c2c(C)[nH]n(-c3ccccc3)c2=O)c2c(C)[nH]n(-c3ccccc3)c2=O)cc(OC)c1OC	Lmaj promast 95
CN1CCN(/N=C/c2c(O)n(CCC3=CCCCC3)c(=S)[nH]c2=O)CC1	none (no result: RAM inhibit, Lmaj promast, WT yeast gro inh)
CC(=Nc1ccc2c(c1)CCC2)c1c(O)n(C2CCCCC2)c(=O)[nH]c1=O	CHOP inhibitor 87
Cc1ccccc1C1=NCC(=O)N(CC(=O)NCc2ccco2)c2sc3c(c21)CCCC3	Lmaj promast 93
O=C1C2CCN(CC2)C1Cc1ccc(OCc2ccccc2)cc1 (stereo not drawn)	Lmaj promast 100.1
O=c1[nH]c(=S)n(CCC2=CCCCC2)c(O)c1/C=N/Nc1ccccc1	CHOP inhibitor 73 (no result: RAM inhibit, Lmaj promast, WT yeast gro inh)
COC(=O)C(O)(c1ccc(N(C)C(=O)OC(C)C)cc1)C(F)(F)F (stereo not drawn)	Lmaj promast 91.8
Cc1cc(/C=C2\C(=O)NC(=O)N(c3ccc(Br)cc3)C2=O)c(C)n1C	RAM inhibit 11
CCOC(=O)Cn1cc(C(=O)c2ccccc2F)c2ccccc21	none
Cc1[nH]c2c(Cl)cccc2c1CCN	Lmaj promast 56 (no result: RAM inhibit, CHOP inhibitor, WT yeast gro inh)
Cc1cc(/C=C2/C(=O)NC(=O)N(c3ccc(Br)cc3)C2=O)c(C)n1C	none (no result: RAM inhibit, Lmaj promast, WT yeast gro inh)
O=C(COc1ccc(Cl)cc1)NC1CN2CCC1CC2 (stereo not drawn)	Lmaj promast 99.2
O=C(COc1ccc(Cl)cc1)N1CCN(Cc2ccccc2)CC1	none
COc1ccc(-c2cc(=Nc3ccccc3)c3cc(C)ccc3o2)cc1	none
COc1ccc(C=C2C(=O)N(C)C(=O)N(C)C2=O)cc1CSc1ccccn1	none
Cn1cc(C(=O)NCc2ccccc2)c2ccccc21	none
OC12ONC(c3ccccn3)C1N1CCC2CC1 (stereo not drawn)	none
O=C(N/N=C/c1c(O)n(CCc2ccc(F)cc2)c(=O)[nH]c1=O)c1ccncc1	RAM inhibit 8.6
Cc1ccc(OCC(=O)Nc2ccc(Cl)cc2C(=O)c2ccccc2)cc1	RAM inhibit 9.4
O=[N+]([O-])c1ccc(N2CCNCC2)c2ncccc12	none
CCCn1c(C(=O)c2ccc(OC)cc2)nc2ccccc21	none
Cc1cc(C)c2c(c1)-c1cc(C)nn1C(c1cccnc1)N2 (stereo not drawn)	none
CN1CC[C@@]2(C)c3cc(O)ccc3N(C)C12 (stereo partly drawn)	none (no result: RAM inhibit, Lmaj promast, WT yeast gro inh)
COc1ccccc1CC1C(=O)C2CCN1CC2 (stereo not drawn)	none
CCN(CC)c1ccc(/C=C2\C(=O)NC(=S)N(C)C2=O)o1	none (no result: RAM inhibit, Lmaj promast, WT yeast gro inh)
FC(F)(F)c1ccc2c(c1)nnn2C1CCN(Cc2nnnn2Cc2ccccc2)CC1	CHOP inhibitor 88.2
CN1C(=O)C(=Cc2c(OCc3cnc(Cl)s3)ccc3ccccc23)C(=O)N(C)C1=O	Lmaj promast 89
CC(O)(CS(=O)(=O)c1cccc(C(F)(F)F)c1)C(=O)Nc1cccc(C(F)(F)F)c1 (stereo not drawn)	CHOP inhibitor 72
O=C(N/N=C/c1c(O)n(CCc2ccccc2)c(=O)[nH]c1=O)c1ccncc1	none
Cc1cccc(-n2c(O)c(C)c(=O)[nH]c2=S)c1	none
COc1ccccc1OCC(=O)N1CCN(Cc2ccc3c(c2)OCO3)CC1	none
O=C(CN1CC=C(c2ccccc2)CC1)Nc1cc(Cl)ccc1Cl	Lmaj promast 54.7
NC(=S)c1cn(C2OC(CO)C(O)C2O)c2ncnc(N)c12 (stereo not drawn)	CHOP inhibitor 105 (no result: RAM inhibit, Lmaj promast, WT yeast gro inh)
C#CCN(C)[C@@H](C)Cc1ccccc1	none (no result: RAM inhibit, Lmaj promast, WT yeast gro inh)
Cc1ccc(C(=O)Nc2ccc(Cl)cc2C(=O)c2ccccc2)cc1	Lmaj promast 99 (no result: RAM inhibit, CHOP inhibitor, WT yeast gro inh)
COc1cccc(C2(O)CCN(Cc3ccncc3)CC2)c1	Lmaj promast 91.8
O=C(Nc1ccc(Cl)cc1C(=O)c1ccccc1)c1ccco1	none
Cc1ccc(Cn2nnnc2CN2CCC(n3nnc4cc(C(F)(F)F)ccc43)CC2)cc1	Lmaj promast 53.2
CC(C)C12CN3CCN(CC(C3)C1O)C2 (stereo not drawn)	WT yeast gro inh 59.5
CN(C)c1ccc(/C=C/C=C/c2sc3ccccc3[n+]2C)cc1	none (no result: RAM inhibit, Lmaj promast, WT yeast gro inh)
CCN(CC)c1ncnc2c1ncn2[C@@H]1O[C@H](COP(=O)(O)OP(=O)(O)C(Br)(Br)P(=O)(O)O)[C@@H](O)[C@H]1O	none (no result: RAM inhibit, Lmaj promast, WT yeast gro inh)
Clc1cccc(C2NCc3ccccc3-n3cccc32)c1 (stereo not drawn)	none (no result: RAM inhibit, Lmaj promast, WT yeast gro inh)
CCN(CC)c1ccc(N=Cc2c(O)n(Cc3ccccc3)c(=O)[nH]c2=O)cc1	CHOP inhibitor 96!
Nc1c(C(=O)NCc2ccco2)c2nc3ccccc3nc2n1Cc1ccccc1	none
Cc1nccn1Cc1ccc(Cl)nc1	none
CCOP(=O)(OCC)C(NC(=O)c1ccccc1)=C(Cl)Cl	none
C/C1=C\[C@@H](C)C/C=C/[C@H]2[C@@H]3O[C@]3(C)[C@@H](C)[C@H]3[C@H](Cc4c[nH]c5ccccc45)NC(=O)[C@]32C(=O)/C=C/C(=O)[C@@H]1O	CHOP inhibitor 105, WT yeast gro inh 71
COc1cc2c(cc1O)C[C@H]1NCCc3cc4c(c-2c31)OCO4	Lmaj promast 99
O=c1[nH]c(=S)n(CCC2=CCCCC2)c(O)c1C=NC1CCN(Cc2ccccc2)CC1	CHOP inhibitor 81, WT yeast gro inh 78
CN1CCN(Cc2ccc(N)cc2)CC1	none
O=C1NC(=O)C(=Cc2cc([N+](=O)[O-])ccc2N2CCCCC2)C(=O)N1	Lmaj promast 97
COc1cc(/C=C(/C)[N+](=O)[O-])ccc1OCc1ccccc1Cl	CHOP inhibitor 106, Lmaj promast 100
